Laboratory results: PubChem BioAssay (NCATS)
A number with no mark means an inactive call. For part of these data: Entries with a potency or affinity are not part of this list. Activity calls are given as the source filed them. The rule behind the calls is not given here.

Columns and labels:
[1] = Ebola virus entry assay, green fluorescence channel
[2] = Ebola virus entry assay, blue channel fluorescence
[3] = Ebola virus entry assay, ratio channel
[4] = Ebola virus entry assay, green channel fluorescence
[5] = Ebola virus entry assay, reporter ratio channel; Channel type: primary
[6] = Ebola virus entry assay, blue channel (ratio component)
Throughout, for efficacy: 0% is about no effect.

SMILES	efficacy [1]	outcome [2]	outcome [3]	outcome [4]	outcome [5]	outcome [6]	AC50 [5]
COc1cc(C(=O)NCCCCCC(=O)O)cc(OC)c1OC	-33.5%	inactive	inactive	inactive	inactive	inactive	
O=C(O)c1cccc(-c2noc(-c3ccccc3F)n2)c1	13.1%	inactive	inactive	inactive	inactive	inactive	
OC[C@H]1O[C@@H](n2cnc3c(=S)nc[nH]c32)[C@H](O)[C@@H]1O	23.6%	inactive	inactive	inactive	inactive	inactive	
Cc1ncc(CSSCc2cnc(C)c(O)c2CO)c(CO)c1O	-36.5%	inactive	inactive	inactive	inactive	inactive	
CC(=O)OCC(=O)Nc1cc(C#N)cc(NC(=O)COC(C)=O)c1Cl	24.6%	inactive	inactive	inactive	inactive	inactive	
CC(=O)N1C[C@H](O)C[C@H]1C(=O)O	24.5%	inactive	inactive	inactive	inactive	inactive	
CC(=O)O[C@H]1CC[C@@]2(C)C(=CC[C@@H]3[C@@H]2CC[C@]2(C)C(C(C)=O)=CC[C@@H]32)C1	-13.1%	inactive	inactive	inactive	inactive	inactive	
CCN(CC)C(=O)c1cccc(C)c1	-20%	inactive	inactive	inactive	inactive	inactive	
O=c1cc(CO)occ1O	16.7%	inactive	inactive	inactive	inactive	inactive	
O=C(CCCCC(=O)Nc1c(I)cc(I)c(C(=O)O)c1I)Nc1c(I)cc(I)c(C(=O)O)c1I	11.5%	inactive	inactive	inactive	inactive	inactive	
COC(=O)[C@@H](N)Cc1ccc(O)c(O)c1	-12%	inactive	inactive	inactive	inactive	inactive	
C[C@@H](O)[C@H](N)C(=O)O	-9.88%	inactive	inactive	inactive	inactive	inactive	
CCc1nnc(NS(=O)(=O)c2ccc(N)cc2)s1	-8.59%	inactive	inactive	inactive	inactive	inactive	
CCCCNc1cc(C(=O)O)cc(S(N)(=O)=O)c1Oc1ccccc1	-14.8%	inactive	inactive	inactive	inactive	inactive	
CCN[C@H]1C[C@H](C)S(=O)(=O)c2sc(S(N)(=O)=O)cc21	10.6%	inactive	inactive	inactive	inactive	inactive	
Nc1c(CC(=O)O)cccc1C(=O)c1ccc(Br)cc1	18.5%	inactive	inactive	inactive	inactive	inactive	
CCCCN1CCCC[C@H]1C(=O)Nc1c(C)cccc1C	30%	inactive	inactive	inactive		inactive	39.8 µM (active)
CCOC(=O)C(C)(C)Oc1ccc(Cl)cc1	22.6%	inactive	inactive	inactive	inactive	inactive	
N[C@@H](Cc1ccc(O)cc1)C(=O)O	37.7%	inactive	inactive	inactive	inactive	inactive	

SMILES	efficacy [1]	outcome [2]	outcome [3]	outcome [4]	outcome [5]	outcome [6]	AC50 [5]
C=C1C[C@H]2[C@@H]3C=C(C)C4=CC(=O)CC[C@]4(C)[C@H]3CC[C@]2(C)[C@@]1(OC(C)=O)C(C)=O	-35.6%	inactive	inactive	inactive	inactive	inactive	
O=S1(=O)OC(c2ccc(O)cc2)(c2ccc(O)cc2)c2ccccc21	19.3%	inactive	inactive	inactive	inactive	inactive	
CN(C)CCCO[C@@H]1[C@H]2OC(C)(C)O[C@H]2O[C@@H]1C(O)CO (some centres not stated)	-11.8%	inactive	inactive	inactive	inactive	inactive	
Clc1ccc(C(Cn2ccnc2)OCc2ccc(Sc3ccccc3)cc2)c(Cl)c1 (configuration not stated)	29.2%	inactive	inactive	inactive	inactive	inactive	
NC(=O)CC[C@@H](N)C(=O)O	-11.5%	inactive	inactive	inactive	inactive	inactive	
C[C@]12CC[C@@H]3c4ccc(O)cc4CC[C@H]3[C@@H]1CC[C@@H]2OC(=O)CCC1CCCC1	23.9%	inactive	inactive	inactive	inactive	inactive	
COc1ccccc1OC(=O)Oc1ccccc1OC	-25.8%	inactive	inactive	inactive	inactive	inactive	
CC(C)(C)NCC(O)COc1cccc2c1CCC(=O)N2 (configuration not stated)	-22.9%	inactive	inactive	inactive	inactive	inactive	
CC(=O)[C@@]1(O)CC[C@H]2[C@@H]3CCC4=CC(=O)CC[C@]4(C)[C@H]3CC[C@@]21C	-9%	inactive	inactive	inactive	inactive	inactive	
COc1ccc(CN(CCN(C)C)c2ncccn2)cc1	-18%	inactive	inactive	inactive	inactive	inactive	
NS(=O)(=O)c1cc2c(cc1Cl)NCNS2(=O)=O	14.8%	inactive	inactive	inactive	inactive	inactive	
CN1CCCN=C1/C=C/c1cccs1	-15%	inactive	inactive	inactive	inactive	inactive	
OCC(O)CN1CCN(c2ccccc2)CC1 (configuration not stated)	24.6%	inactive	inactive	inactive	inactive	inactive	
N[C@H](C(=O)O)c1ccc(O)cc1	11.9%	inactive	inactive	inactive	inactive	inactive	
CN(C)CC[C@@H](c1ccc(Cl)cc1)c1ccccn1	-31.3%	inactive	inactive	inactive	inactive	inactive	
Cl/C(=C\n1cncn1)c1ccc(Cl)cc1Cl	-16.7%	inactive	inactive	inactive	inactive	inactive	
CN1[C@@H]2CC[C@H]1CC(NC(=O)n1c(=O)[nH]c3ccccc31)C2 (some centres not stated)	-15.6%	inactive	inactive	inactive	inactive	inactive	
CCOC(=O)C(=O)c1csc(NC=O)n1	-15.8%	inactive	inactive	inactive	inactive	inactive	
CCOC(=O)NNc1nncc2ccccc12	-15.2%	inactive	inactive	inactive	inactive	inactive	

SMILES	efficacy [1]	outcome [2]	outcome [3]	outcome [4]	outcome [5]	outcome [6]	AC50 [5]
C/C=C/c1ccc(OC)cc1	-25.2%	inactive	inactive	inactive	inactive	inactive	
FC(F)(F)C(Cl)Br (configuration not stated)	31.6%	inactive	inactive	inactive	inactive	inactive	
CN(C(=O)c1c(O)c2ccccc2n(C)c1=O)c1ccccc1	-16%	inactive	inactive	inactive	inactive	inactive	
O=c1[nH]cnc2c1ncn2[C@@H]1O[C@H](CO)[C@@H](O)[C@H]1O	-42.8%	inactive	inactive	inactive	inactive	inactive	
Nc1ccncc1N	-16.5%	inactive	inactive	inactive	inactive	inactive	
C=CCCCCCCCCC(=O)O	-13.8%	inactive	inactive	inactive	inactive	inactive	
CCOC(=O)[C@H](CCc1ccccc1)N[C@@H](C)C(=O)N1C(=O)N(C)C[C@H]1C(=O)O	-14.8%	inactive	inactive	inactive	inactive	inactive	
C[C@]12CCC(=O)C=C1CC[C@@H]1[C@@H]2C(=O)C[C@@]2(C)[C@H]1CC[C@]2(O)C(=O)CO	28.7%	inactive	inactive	inactive	inactive	inactive	
CC(=O)Oc1c(C)c(C)c2c(c1C)CC[C@@](C)(CCC[C@H](C)CCC[C@H](C)CCCC(C)C)O2	-9.77%	inactive	inactive	inactive	inactive	inactive	
C[N+]12CCC(CC1)C(OC(=O)C(O)(c1ccccc1)c1ccccc1)C2 (configuration not stated)	11.2%	inactive	inactive	inactive	inactive	inactive	
OC1C(O)C(O)C(O)C(O)C1O (configuration not stated)	12.1%	inactive	inactive	inactive	inactive	inactive	
O=C(O)/C=C/c1ccc(Cn2ccnc2)cc1	-14.9%	inactive	inactive	inactive	inactive	inactive	
CCc1oc2ccccc2c1C(=O)c1cc(Br)c(O)c(Br)c1	16.5%	inactive	inactive	inactive	inactive	inactive	
CCC(=O)Nc1ccc(O)cc1	-18.3%	inactive	inactive	inactive	inactive	inactive	
CCN(CC)CC(=O)Nc1c(C)cccc1C	11%	inactive	inactive	inactive	inactive	inactive	
CCCc1cc(C(N)=S)ccn1	-10.8%	inactive	inactive	inactive	inactive	inactive	
O=C1CC2(CCCC2)CC(=O)N1CCNCC1COc2ccccc2O1 (configuration not stated)	16.2%	inactive	inactive	inactive	inactive	inactive	
CCOC(=O)c1cccc(N)c1	16.6%	inactive	inactive	inactive	inactive	inactive	
CN(C)CCC(c1ccccc1)c1ccccn1 (configuration not stated)	12.6%	inactive	inactive	inactive	inactive	inactive	
